Source: PubChem BioAssay
MBD2 DNA inh: blocks human MBD2 binding to methylated DNA | Q9UBB5 | TR-FRET, MBD2 binding to methylated oligonucleotide | inhibition, % at 4.4 µM | 0.31% of 370,000 active | AID 686964; in the data active means inhibition above about 13%
Neddyl block: cullin neddylation inhibition; 0.58% of 360,000 active; calls only at 25 µM; AID 651699; P61081+Q13564; TR-FRET cullin neddylation, biochemical; in the data active means inhibition above about 36%
UBC13 inh: human UBC13 polyubiquitination inhibition; P61088; UBC13 polyubiquitin chain formation, TR-FRET; inhibition, % at 20 µM; 0.47% of 330,000 active; in the data active means inhibition above about 45%, passing the limit was not always enough
UHRF1 MBD2 ctr: blocks human UHRF1 binding to methylated DNA; Q96T88; UHRF1 binding to methylated oligo, TR-FRET; inhibition, % at 4.4 µM; 0.75% of 370,000 active; in the data active means inhibition above about 21%;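 further: UHRF1 SRA domain binding a hemimethylated CpG hairpin DNA probe; 0% = median of test compound wells and 100% = reference inhibitor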
Target sequence (Q96T88 whole entry, looked up, the tested form may be a part): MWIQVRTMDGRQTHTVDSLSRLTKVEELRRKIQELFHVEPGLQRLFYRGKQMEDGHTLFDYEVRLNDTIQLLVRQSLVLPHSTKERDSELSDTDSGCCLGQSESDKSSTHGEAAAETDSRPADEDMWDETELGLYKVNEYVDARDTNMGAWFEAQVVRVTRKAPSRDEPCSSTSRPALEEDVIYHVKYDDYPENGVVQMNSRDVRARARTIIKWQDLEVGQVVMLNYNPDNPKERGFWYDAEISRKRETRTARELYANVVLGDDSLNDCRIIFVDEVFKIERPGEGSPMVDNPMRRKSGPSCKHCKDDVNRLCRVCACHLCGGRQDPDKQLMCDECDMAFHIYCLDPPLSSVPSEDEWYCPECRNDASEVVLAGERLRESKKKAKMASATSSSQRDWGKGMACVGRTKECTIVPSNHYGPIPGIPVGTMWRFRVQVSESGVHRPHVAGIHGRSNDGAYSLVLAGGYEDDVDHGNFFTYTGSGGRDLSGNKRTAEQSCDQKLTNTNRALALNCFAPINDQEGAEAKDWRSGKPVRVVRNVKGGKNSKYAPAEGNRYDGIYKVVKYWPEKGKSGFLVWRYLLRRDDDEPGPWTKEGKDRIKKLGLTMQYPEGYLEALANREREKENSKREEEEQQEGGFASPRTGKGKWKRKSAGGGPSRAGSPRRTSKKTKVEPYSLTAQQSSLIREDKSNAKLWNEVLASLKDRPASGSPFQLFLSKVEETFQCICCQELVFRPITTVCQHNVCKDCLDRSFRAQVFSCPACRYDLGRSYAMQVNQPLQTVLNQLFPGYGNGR
Neddyl inh conf: confirmation of human cullin neddylation inhibitors; shares compounds with Neddyl block; TR-FRET cullin neddylation biochemical assay; calls only at 25 µM; 13% of 1,800 active; AID 652217; in the data active means inhibition above about 40%;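 further: neddylation substrate is the cullin 1 ring ligase complex with SKP2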
An asterisk follows results filed as active. An excerpt weighted towards active compounds, which were near 1.8% of everything screened.

Screening COc1cc(NC(=O)CCc2nnc3ccc(N4CCCC4)nn23)cc(OC)c1OC returned MBD2 DNA inh 7, Neddyl block inactive, UBC13 inh -5 and UHRF1 MBD2 ctr 23*.
`Nc1nc2c(c(=O)[nH]1)CN(Cc1ccccc1)CC2` gave MBD2 DNA inh -5, Neddyl block active, UBC13 inh 2, UHRF1 MBD2 ctr -2 and Neddyl inh conf inactive.
CCOC(=O)c1[nH]c(C)c(C(=O)OCC(=O)NCc2ccc(OC)cc2)c1C was read as MBD2 DNA inh 1, Neddyl block inactive, UBC13 inh 5 and UHRF1 MBD2 ctr 9.
`Cc1c(CCC(=O)NCCCn2ccnc2)c(=O)oc2c(C)c3oc4c(c3cc12)CCCC4` gave UBC13 inh 53*.
`COc1cccc(/C=C/C(=O)OCC(=O)Nc2ccccc2Sc2ccccc2)c1` gave MBD2 DNA inh 6, Neddyl block active, UBC13 inh 8, UHRF1 MBD2 ctr -1 and Neddyl inh conf inactive.
Screening COc1ccc(-c2cc(C(=O)N3CCN(c4ccccn4)CC3)c3ccccc3n2)cc1 returned MBD2 DNA inh 6, Neddyl block inactive and UHRF1 MBD2 ctr 0.
For CSc1nnc(-c2ccc(S(=O)(=O)N3CCOCC3)cc2)n1C the results were MBD2 DNA inh -8, Neddyl block inactive, UBC13 inh 8 and UHRF1 MBD2 ctr -2.
For COc1ccc(-c2nn(-c3ccccc3)cc2/C=N/O)cc1OC the results were MBD2 DNA inh -3, Neddyl block inactive, UBC13 inh 12 and UHRF1 MBD2 ctr -1.
Screening COCc1cc(C)nc2sc(C(=O)N3CCN(c4ccccc4)CC3)c(N)c12 returned MBD2 DNA inh -4, Neddyl block active, UBC13 inh -1, UHRF1 MBD2 ctr -2 and Neddyl inh conf inactive.
For COc1cc(NC(=O)Cc2ccccc2)c(C(=O)O)cc1OC the results were MBD2 DNA inh -3, Neddyl block inactive, UBC13 inh 4 and UHRF1 MBD2 ctr 1.
Screening COc1ccc(-c2cnc3c(NC(C)=O)cc(-c4cc(F)ccc4OC)cn23)cc1OC returned MBD2 DNA inh -2, Neddyl block active, UHRF1 MBD2 ctr -3 and Neddyl inh conf inactive.
For CC1(C)Cc2c(c(-c3ccco3)nc3sc4c(NCCN5CCOCC5)ncnc4c23)CO1 the results were MBD2 DNA inh -3, Neddyl block active, UBC13 inh 14, UHRF1 MBD2 ctr 4 and Neddyl inh conf inactive.
`CC(=O)NN1CCc2cc3ccc(C)cc3nc21` gave MBD2 DNA inh -4, UBC13 inh 5 and UHRF1 MBD2 ctr -4.
For Cc1ccc(C)c(N(CC(=O)N/N=C/c2ccc(-c3ccc([N+](=O)[O-])cc3)o2)S(=O)(=O)c2ccccc2)c1 the results were MBD2 DNA inh -8, Neddyl block inactive, UBC13 inh -26 and UHRF1 MBD2 ctr -1.
CCc1sc(C(=O)NCCc2ccc(S(N)(=O)=O)cc2)cc1Br was read as MBD2 DNA inh 5, Neddyl block inactive, UBC13 inh 8 and UHRF1 MBD2 ctr 21*.
Screening Cc1ccc(COc2ccc(/C=N/O)cc2)cc1 returned MBD2 DNA inh 0, Neddyl block inactive, UBC13 inh 9 and UHRF1 MBD2 ctr 4.
For O=C(CCN1C(=O)S/C(=C/c2ccc(F)cc2)C1=O)Nc1ccc(O)c(C(=O)O)c1 the results were MBD2 DNA inh -5, Neddyl block active, UBC13 inh -17, UHRF1 MBD2 ctr -3 and Neddyl inh conf inactive.
Nc1ccc(C23CC4CC(CC(CO)(C4)C2)C3)cc1 was read as MBD2 DNA inh 2, Neddyl block inactive, UBC13 inh 4 and UHRF1 MBD2 ctr -4.
CC(C)NC(=O)/C(=C/c1ccco1)c1ccccc1 was read as MBD2 DNA inh -6, Neddyl block active, UBC13 inh -14, UHRF1 MBD2 ctr 1 and Neddyl inh conf inactive.
CCc1cc(C(c2ccc(OC)c(OC)c2)N2CCOCC2)c(NC(=O)c2ccccc2)s1 (centres undefined) was read as MBD2 DNA inh 5, Neddyl block active, UBC13 inh 14, UHRF1 MBD2 ctr 1 and Neddyl inh conf inactive.
`COc1cc(OC)c2ccc(=O)oc2c1C(CCN1CCCC1)c1ccc(N(C)C)cc1` (centres undefined) gave MBD2 DNA inh -3, Neddyl block inactive, UBC13 inh 12 and UHRF1 MBD2 ctr -4.
